Pf growth 96h: inhibits malaria parasite growth, 96 h; Potency, µM (doses to about 28.7 µM), for inactives: at the top dose activity change, negative = inhibition, usual class: inhibitors; 6.9% of 320,000 active; AID 504834; P. falciparum luciferase reporter growth, 96 h; note: % is set by controls: 0 for no effect and ±100 for the full control effect
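Parasite growth measured via integrated firefly luciferase reporter in P. falciparum. Infected erythrocytes at 2% hematocrit, 0.05% parasitemia final were treated 96 hours at 37 C under 5% CO2, and luminescence was read.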
AmpC inh detg: blocks E. coli AmpC beta-lactamase in detergent assay; P00811; AmpC hydrolysis of nitrocefin, absorbance 480 nm, 0.01% Triton; Potency, µM (highest dose often 114 µM), for inactives: at the top dose activity change, negative = inhibition, most hits filed as inhibitors; 0.041% of 370,000 active; AID 485294;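 note: 0% = no-compound wells and -100% = no-enzyme wells; nearly all actives have a fitted effect of over 25% in size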
Target sequence (P00811 whole entry, looked up): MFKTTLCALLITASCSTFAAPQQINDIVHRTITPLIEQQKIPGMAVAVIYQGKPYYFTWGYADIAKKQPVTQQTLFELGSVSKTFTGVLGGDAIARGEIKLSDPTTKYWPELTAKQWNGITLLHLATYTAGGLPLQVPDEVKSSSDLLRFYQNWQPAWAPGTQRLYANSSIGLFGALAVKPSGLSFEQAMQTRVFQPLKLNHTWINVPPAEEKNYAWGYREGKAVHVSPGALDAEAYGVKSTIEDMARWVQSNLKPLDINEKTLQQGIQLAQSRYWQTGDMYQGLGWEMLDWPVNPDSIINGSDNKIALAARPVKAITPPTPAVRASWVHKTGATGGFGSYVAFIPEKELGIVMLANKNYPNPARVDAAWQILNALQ
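AmpC (5.3 nM in the dispensed reagent) in 20 mM phosphate pH 7.0 with 0.01% (detergent screen) or 0.0001% Triton X-100 was preincubated with compounds for 15 min at room temperature. Nitrocefin was then added from an 800 uM solution, and hydrolysis was followed at 480 nm.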
Sm TGR block: blocks Schistosoma mansoni thioredoxin glutathione reductase | AID 485364 | Potency, µM (titrated, usually from 114 µM), for inactives: at the highest dose activity change, negative = inhibition, most hits filed as inhibitors | Q962Y6 | purified TGR, DTNB reduction, TNB absorbance 405 nm | 3% of 360,000 active; note: % is set by controls: 0 for no effect and ±100 for the full control effect; nearly all actives have a fitted effect of over 60% in size
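TGR 20 nM + NADPH 100 uM (dispensed conc.), cpd preinc 15 min RT; start with NADPH (500 uM addition) then DTNB (15 mM addition). Kinetic TNB absorbance, 405 nm filter. Four-parameter Hill fit across titration.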
SARS PLP yeast: SARS-CoV PLP inhibition in yeast | Potency, µM (doses to about 32.9 µM), inactives show top-dose activity, positive = growth rescue, most hits filed as activators | S. cerevisiae expressing SARS-CoV PLpro, growth rescue | AID 485353 | 0.19% of 330,000 active; calls by dose curve; note: 0% is about no effect; nearly all actives have a fitted effect of over 55% in size
Pf growth 48h: inhibits P. falciparum growth in the first generation, 48 h. P. falciparum luciferase growth in erythrocytes, 48 h. Potency, µM (series often up to 28.7 µM), for inactives: top-dose activity change, negative = inhibition, usual class: inhibitors. 5.9% of 310,000 active. AID 504832; note: % is set by controls: 0 for no effect and ±100 for the full control effect
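Compounds are pin-transferred into medium, infected erythrocytes (2% hematocrit, 0.1% parasitemia final) are added, and plates sit one parasite generation at 37 C in 5% CO2. Detection reagent is then added and luminescence measured.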
AmpC inh no detg: inhibitors of E. coli AmpC beta-lactamase without detergent. AID 485341. 0.52% of 330,000 active. AmpC nitrocefin hydrolysis, absorbance 480 nm, 0.0001% Triton. P00811. Potency, µM (series often up to 57.1 µM), without a hit: at the top dose activity change, negative = inhibition, actives largely listed as inhibitors;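 note: plate controls were no compound for no effect and no enzyme for full effect; nearly all actives have a fitted effect of over 20% in size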
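AmpC (5.3 nM in the dispensed reagent) in 20 mM phosphate pH 7.0 with 0.01% (detergent screen) or 0.0001% Triton X-100 was preincubated with compounds for 15 min at room temperature. Nitrocefin was then added from an 800 uM solution, and hydrolysis was followed at 480 nm.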
The depositor's hits bear a star; u = inconclusive; x = no result given; ! = repeats disagree; [ ] = dose if it differs, or a comment. An excerpt weighted towards active compounds, which were near 12% of everything screened. Unless noted, calls come from the whole dose curve; as a rule, active = well fitted curve in the direction sought with a large enough effect; inconclusive = small, poorly fitted or top-dose-only effect, or another doubt; inactive = no such curve, though single readings can be large; an effect the other way counts as inactive or inconclusive. Potency is the fitted concentration of half-maximal effect.

SMILES | Pf growth 96h | AmpC inh detg | Sm TGR block | SARS PLP yeast | Pf growth 48h | AmpC inh no detg
COc1ccc(CCNC(=O)/C=C/c2ccc3ccccc3n2)cc1OC | 8.3µM* | 5% | 1% | -3% | u | 8%
Brc1ccc(-c2nc(N/N=C/c3cccnc3)c3ccccc3n2)cc1 | u | -5% | -2% | -39% | x | 4%
C=CCOc1c(Cl)cc(CNc2ccc(N(C)C)cc2)cc1OC | u | 8% | 18µM* | -1% | u | -5%
Cc1cccc(NC(=O)CCCN2C(=O)c3cccc4cccc(c34)C2=O)c1 | 113% | 2% | 0% | 3% | 26% | -25%
Cc1cc(O)c(NC(=O)c2ccc(Br)o2)cc1C | 118% | -10% | -11% | -9% | 12µM* | -17%
COc1ccc(NC(=O)c2cc(C(C)=O)n3ccccc23)cc1 | x | 2% | 3% | x | x | x
c1cncc(C(c2nnnn2C2CCCC2)N2CCCC2)c1 (centres undefined) | 9.3µM* | u | -36% | -1% | -26% | -9%
CN(C)C(CNc1nnnn1-c1ccccc1)c1ccco1 (centres undefined) | 9%[5.75 µM] | 2% | 45µM* | 5% | -2% | 0%
Cc1cccc(C)c1NC(=S)NC1CCCCC1 | 10µM* | -1% | -4% | -22% | -21% | -13%
CC(=O)Nc1ccc(N(CC(=O)NC2CCCCC2)C(=O)Cn2nnc(-c3ccccc3)n2)cc1 | -11% | 4% | -1% | 2% | -17% | -2%
CCc1ccc(/C=C/c2c([N+](=O)[O-])c(=O)n(C)c(=O)n2C)cc1 | 38% | 4% | 3% | -1% | 2.3µM* | -3%
CCOC(=O)/C=C/C(=O)N1CCN(C(=O)/C=C/C(=O)OCC)CC1 | u | 8% | u | -4% | u | 1%
CCCCCCSc1cc(-c2nc3cc(C)ccn3c2NCCCC)ccc1OC | u | 1% | 5% | 2% | 9.3µM* | 14%
O=C(CSc1nnc(CNC(=O)c2ccccc2)o1)Nc1nccs1 | -1% | -5% | -3% | 5% | 92% | -18%
Cc1ccc(S(=O)(=O)N2CCC(=O)N(C(COCc3ccc(Cl)c(Cl)c3)Cc3ccccc3)CC2)cc1 (centres undefined) | u | u | -7% | -4% | 9.3µM* | 3%
NNc1nc(N)c2c(n1)-c1ccccc1CC21CCCC1 | 1.7µM* | -10% | -7% | -15% | 10µM* | -38%
O=C1CC(Sc2ccc(Cl)cc2)C(=O)N1c1ccc2c(c1)OCCO2 (centres undefined) | u | 5% | 4µM* | -7% | 31% | -4%
COc1c(C)cccc1C(=O)Nc1ccc(Cl)c(-c2nc3cc(C)ccc3o2)c1 | x | 2% | 3% | x | x | x
COc1ccc(O)c(N)c1 | -107% | u | 3.2µM* | 1% | 32% | -43%
O=S(=O)(Nc1ccc(N=Nc2ccccc2)cc1)c1ccccc1 | -9% | -15% | -13% | -12% | 36% | -25%
CCCc1cc(=O)[nH]c(SCC(=O)c2cc(C)n(C(C)COC)c2C)n1 (centres undefined) | -27% | -12% | -15% | -3% | -14% | -13%
O=C(NCC(=O)N(c1cccnc1)C(C(=O)NC1CCCC1)c1cccs1)c1cccs1 (centres undefined) | 12µM* | 3% | 0%[57.1 µM] | 1% | -2% | 1%
Cc1ccc(NS(=O)(=O)c2ccc(-c3coc(C)n3)cc2)c(Br)c1 | u | -7% | 4% | -14% | 22% | -30%
OCC(O)C(O)C(O)C(O)CO (centres undefined) | -2% | x | x | x | -19% | x
COC(=O)C1CN(C(=O)COc2ccccc2)c2ccccc2O1 (centres undefined) | u | 2% | 84% | -3% | -3% | -5%
SMILES | Pf growth 96h | AmpC inh detg | Sm TGR block | SARS PLP yeast | Pf growth 48h | AmpC inh no detg
C=CCn1c(SCC(=O)Nc2ccc(F)cc2)nc2cc(C(=O)O)ccc2c1=O | -11% | -8% | 16% | 3% | -11% | -53%
CCn1nc(C)cc1C(=O)Sc1ccc(C)cc1 | -1% | 2% | 18µM* | -6% | 9% | -2%
N#Cc1c(SCC(=O)Nc2nc3ccc(Br)cc3s2)sc2c(O)cc(=O)[nH]c12 | 8% | 3% | -25% | -5% | u | 25µM*
S=C(Nc1ccccc1)N1CCN(C/C=C/c2ccccc2)CC1 | 5% | 5% | 17% | 0% | -11% | 64%
COc1ccc(NC(=O)c2ccco2)cc1NC(=O)c1ccc(OC(C)C)cc1 | x | 4% | -1% | x | x | x
COc1ccc(-c2nc(CSCC(=O)NCc3ccc4c(c3)OCO4)c(C)o2)cc1 | 5.9µM* | -18% | -21% | 2% | x | 14%
Cc1ccc(C(=O)N/C(=C\c2cccs2)C(=O)NC2CCCCC2)cc1 | 4.1µM* | u | -9% | -14% | x | -26%
COc1cc(OC)cc(N2C(=O)N(Cc3ccc(C(C)(C)C)cc3)c3ccccc3S2(=O)=O)c1 | x | 8% | 13% | x | x | x
O=C(NC1CCCCC1)C(c1ccc(F)cc1)N(Cc1ccco1)C(=O)c1ccccn1 (centres undefined) | 43% | 6% | u | 1% | u | 58%
COC(=O)Nc1sc2c(c1C(N)=O)CCCCCC2 | x | u | 0% | -5% | 8% | -17%
N#C/C(=C\c1cc([N+](=O)[O-])c(N2CCOCC2)cc1N1CCOCC1)c1nc2ccccc2[nH]1 | 12µM* | 0% | -7% | 2% | u | 61%
Cc1ccn2c(=O)cc(CSc3nnc(C)s3)nc2c1 | x | 17% | -1% | x | x | x
COc1cc(C(=O)NC2CCCc3c2cnn3-c2ccccc2F)cc(OC)c1OC (centres undefined) | 3.3µM* | -3% | 2% | 23% | u | 38%
COc1ccc(N2CCN(C(=O)c3cc4c(=O)n(Cc5cccs5)ccc4nc3C)CC2)cc1 | x | u | -7% | x | x | x
O=C(N/N=C/c1cccs1)[C@H]1C[C@@H]1c1ccccc1 | 110% | u | -12% | 13% | -7% | -26%
N#CC1=C2N=C(N)c3ccccc3N2C2=C(C(=O)CCC2)C1c1ccc(F)cc1 (centres undefined) | u | 4% | 1% | 1% | u | -30%
Cn1c(SCC(=O)c2ccc3c(c2)OCO3)nnc1C1COc2ccccc2O1 (centres undefined) | 12µM* | -11% | -11% | 14% | u | -48%
Cc1[nH]nc(-c2ccc(OCc3cnn(-c4ccccc4)c3)cc2O)c1Oc1ccc(F)cc1 | 9.3µM* | -3% | 2% | 4% | u | -44%
Cc1ccc(S(=O)(=O)/N=c2\sccn2C)cc1 | 135% | 3% | -2% | u | 11% | -4%
